High-throughput results: PubChem, National Center for Advancing Translational Sciences (NCATS)
SW480 rerep: DNA re-replication induction in SW480 cells. actives 1.8% (n = 340,000). Potency, µM (series often up to 46.1 µM), for the others: at the highest dose re-replication activation, most hits filed as activators. SW480 DNA re-replication, Hoechst DNA content imaging, 48 h; note: % of control where 0% means no effect; nearly all actives have a fitted effect of over 55% in size
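Cells (250 per well) received 23 nL compound or DMSO by pin tool and were kept 48 hr at 37 C, 5% CO2. Nuclei were then stained with Hoechst for 40 min and scanned for DNA content.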
HT1080-NT tox: kills 2HG-producing HT-1080-NT fibrosarcoma cells; HT-1080-NT fibrosarcoma viability, CellTiter-Glo ATP luminescence, 48 h; Potency, µM (top dose mostly 46.1 µM), for the others: top-dose activity, negative = less viability, most hits filed as cytotoxic; actives 1.6% (n = 360,000); AID 686970;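 note: NT is the 2HG producing partner of a matched IDH1 knockdown line; 0% = DMSO-treated cells and -100% = media-only wells without cells; nearly all actives have a fitted effect of over 55% in size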
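HT-1080-NT fibrosarcoma cells (2HG-overproducing), 750 cells/well in RPMI with 5% FBS, dosed after 2 h and incubated 48 h at 37C. CellTiter-Glo luminescence normalized to DMSO and no-cell wells; concentration-response curves fitted and classed.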
KB-3-1 tox: KB-3-1 parental cell cytotoxicity; KB-3-1 viability, CellTiter-Glo ATP luminescence, 72 h; Potency, µM (titrated, usually from 46.1 µM), hits mostly cytotoxic; actives 1.4% (n = 400,000); note: % is set by controls: 0 for no effect and ±100 for the full control effect; nearly all actives have a fitted effect of over 60% in size
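Multi-concentration cytotoxicity screen in KB-3-1 cells grown in DMEM lacking phenol red with 10% FBS. After 72 h at 37 °C with compound, ATP-dependent luminescence was recorded.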
KB-V1 cytotox: KB-V1 MDR subline cytotoxicity | Potency, µM (doses to about 46.1 µM), actives largely listed as cytotoxic | KB-V1 MDR cells viability, CellTiter-Glo, 72 h | actives 3.4% (n = 400,000); note: % is set by controls: 0 for no effect and ±100 for the full control effect; nearly all actives have a fitted effect of over 60% in size
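KB-V1, DMEM (no phenol red) + 10% FBS; cpd pin-transferred, titration series; 72 h, 37 degrees C; CellTiter-Glo, luminescence. Data normalized, curve-fit.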
HT1080 IDH1KD tx: HT-1080 IDH1 knockdown cell toxicity (counter line) | AID 686971 | Potency, µM (doses to about 46.1 µM), for the others: at the highest dose activity, negative = toxicity, usual class: cytotoxic | HT-1080 IDH1 knockdown viability, ATP luminescence, 48 h | actives 2% (n = 360,000);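 note: 0% = DMSO wells and -100% = cell-free medium wells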
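In this qHTS, HT-1080 cells depleted of IDH1 are exposed for 48 h at 37 °C to compound titrations. Toxicity is scored from CellTiter-Glo luminescence, with DMSO as full viability and medium alone as none.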
MCF10A rereplic: induces DNA re-replication in MCF 10a normal breast cells | actives 2.9% (n = 350,000) | Potency, µM (titrated, usually from 46.1 µM), inactives show top-dose activity, positive = re-replication, actives largely listed as activators | MCF 10A DNA re-replication, Hoechst nuclear intensity, 48 h; note: % of control where 0% means no effect; nearly all actives have a fitted effect of over 50% in size
* = called active by the depositor. Rows were chosen to be rich in hits. Some 7.9% of all compounds tested hit in one or more screens of this group. Calls come from the whole dose curve; as a rule, active = well fitted curve in the direction sought with a large enough effect; inconclusive = small, poorly fitted or top-dose-only effect, or another doubt; inactive = no such curve, though single readings can be large; an effect the other way counts as inactive or inconclusive. Potency is the fitted concentration of half-maximal effect.

Screening CN1CCN(c2ccc([N+](=O)[O-])cc2C(=O)c2ccc(Cl)cc2)CC1 returned SW480 rerep 8.2µM*, HT1080-NT tox 5.8µM*, KB-3-1 tox 2.31µM*, KB-V1 cytotox 4.61µM*, HT1080 IDH1KD tx 5.17µM* and MCF10A rereplic 11.6µM*.
For O=C(NCc1ccccc1)c1cc(C2CCCCN2C(=O)c2ccccc2)on1 (stereo not given) the results were HT1080-NT tox 3.0%, KB-3-1 tox inactive, KB-V1 cytotox inactive and HT1080 IDH1KD tx -4.9%.
`CCCN1Cc2cccc(C(=O)Nc3ccccc3F)c2C1=O` gave KB-3-1 tox inactive and KB-V1 cytotox inactive.
`COc1cc(N2CCC(O)CC2)ccc1Nc1nnc(Cl)c(Nc2ccccc2S(C)(=O)=O)n1` gave SW480 rerep -0.1%, HT1080-NT tox inconclusive, KB-3-1 tox inactive, KB-V1 cytotox inactive, HT1080 IDH1KD tx -15.6% and MCF10A rereplic -11.5%.
For CC1CCCCC1NC(=O)COC(=O)c1c2c(nc3ccccc13)/C(=C\c1ccco1)CC2 (stereo not given) the results were SW480 rerep inconclusive, HT1080-NT tox -20.0%, KB-3-1 tox inactive, KB-V1 cytotox inactive, HT1080 IDH1KD tx -5.9% and MCF10A rereplic 18.4µM*.
For O=CNCc1nc2ccccc2n1CCc1ccccc1 the results were SW480 rerep 2.91µM*, HT1080-NT tox 11.5%, KB-3-1 tox inactive, KB-V1 cytotox inconclusive, HT1080 IDH1KD tx 21.4% and MCF10A rereplic inconclusive.
`CCCC(=O)Nc1nn(CC)c2nc3ccc(C)cc3cc12` gave SW480 rerep inconclusive, HT1080-NT tox 10.5%, KB-3-1 tox inactive, KB-V1 cytotox inactive, HT1080 IDH1KD tx 11.2% and MCF10A rereplic inconclusive.
Screening CC(=O)OCC1(C)CN(c2ccccc2)NC1=O (stereo not given) returned SW480 rerep -1.5%, HT1080-NT tox inconclusive, KB-3-1 tox inactive, KB-V1 cytotox inactive, HT1080 IDH1KD tx 23.1µM* and MCF10A rereplic 13.1%.
`CCOc1ccc(C(=O)NCCSc2c(C)[nH]c3ccccc23)cc1OCC` gave KB-3-1 tox inactive and KB-V1 cytotox inactive.
For CCOc1ccc2c(c1)OC(c1ccc(C)cc1)(C(F)(F)F)NC2=O (stereo not given) the results were SW480 rerep inconclusive, HT1080-NT tox inconclusive, KB-3-1 tox inactive, KB-V1 cytotox 1.3µM*, HT1080 IDH1KD tx 2.31µM* and MCF10A rereplic 1.46µM*.
`CC1(C(=O)NS(=O)(=O)c2cccs2)CCN1C(=O)C1(c2ccc(Cl)cc2)CC1` (stereo not given) gave HT1080-NT tox 5.2%, KB-3-1 tox inactive, KB-V1 cytotox inactive and HT1080 IDH1KD tx 29.3%.
Screening Cc1ccc(-c2nc3cc(C)ccc3o2)cc1 returned SW480 rerep -0.6%, HT1080-NT tox 3.4%, KB-3-1 tox inactive, KB-V1 cytotox inactive, HT1080 IDH1KD tx 1.7% and MCF10A rereplic 1.9%.
For CCOC(=O)c1ccc(NC(=O)CN(Cc2ccc(C)cc2)S(=O)(=O)c2ccc(C)cc2)cc1 the results were KB-3-1 tox inactive and KB-V1 cytotox inactive.
`COc1ccc(Br)cc1/C=N/NC(=O)c1ccc(COc2ccc3c(c2)CCC3)o1` gave SW480 rerep 17.8%, HT1080-NT tox -21.3%, KB-3-1 tox inactive, KB-V1 cytotox inactive, HT1080 IDH1KD tx inconclusive and MCF10A rereplic 11.6µM*.
Screening CC1(C)Cc2c(C#N)c(OCC(=O)c3ccc(Cl)cc3)nc(-c3ccco3)c2CO1 returned SW480 rerep -1.6%, HT1080-NT tox 4.5%, KB-3-1 tox inactive, KB-V1 cytotox inactive, HT1080 IDH1KD tx 6.6% and MCF10A rereplic 1.8%.
Screening Cc1ccc(Cl)cc1N(Cc1ccc(C(=O)NCc2cccnc2)cc1)S(=O)(=O)c1ccccc1 returned SW480 rerep -10.1%, HT1080-NT tox 20.1%, KB-3-1 tox inactive, KB-V1 cytotox 14.6µM*, HT1080 IDH1KD tx 14.4% and MCF10A rereplic -3.9%.
